The structures appear in SMILES notation. Active and inactive are the calls of the source. The calls were made as follows: active = hit-call score of the fitted dose curve at least 0.9, where 1 is the maximum; inactive = score below 0.9.

The target of the experiment is Signal transducer and activator of transcription 3 (Homo sapiens) (UniProt P40763). Put plainly: ATG_STAT3_CIS: Attagene CIS-FACTORIAL HepG2 Assay for human Signal Transducer and Activator of Transcription 3 (STAT3) (AID 2282963). Conditions: HepG2, Attagene cis-factorial STAT3 reporter transcription; actives raise or lower the signal. Here is the method: ATG_CIS is a cell-based, multiplexed-readout assay that uses HepG2, a human liver cell line, with measurements taken at 24 hours after chemical dosing in a 24-well plate.ATG_STAT3_CIS is one of 52 assay component(s) measured or calculated from the ATG_CIS assay. It is designed to make measurements of mRNA induction, a form of inducible reporter, as detected with fluorescence intensity signals by Reverse transcription polymerase chain reaction (RT-PCR) and Capillary electrophoresis technology.Data from the assay component ATG_STAT3_CIS was analyzed into 1 assay endpoint. This assay endpoint, ATG_STAT3_CIS, was analyzed with bidirectional fitting relative to DMSO as the negative control and baseline of activity. Using a type of inducible reporter, measures of mRNA for gain or loss-of-signal activity can be used to understand the reporter gene at the transcription factor-level as they relate to the gene STAT3. Furthermore, this assay endpoint can be referred to as a primary readout, because this assay has produced multiple assay endpoints where this one serves a reporter gene function. To generalize the intended target to other relatable targets, this assay endpoint is annotated to the dna binding intended target family, where the subfamily is stat protein.
Sequence of Signal transducer and activator of transcription 3 (Homo sapiens) (P40763 whole entry, looked up): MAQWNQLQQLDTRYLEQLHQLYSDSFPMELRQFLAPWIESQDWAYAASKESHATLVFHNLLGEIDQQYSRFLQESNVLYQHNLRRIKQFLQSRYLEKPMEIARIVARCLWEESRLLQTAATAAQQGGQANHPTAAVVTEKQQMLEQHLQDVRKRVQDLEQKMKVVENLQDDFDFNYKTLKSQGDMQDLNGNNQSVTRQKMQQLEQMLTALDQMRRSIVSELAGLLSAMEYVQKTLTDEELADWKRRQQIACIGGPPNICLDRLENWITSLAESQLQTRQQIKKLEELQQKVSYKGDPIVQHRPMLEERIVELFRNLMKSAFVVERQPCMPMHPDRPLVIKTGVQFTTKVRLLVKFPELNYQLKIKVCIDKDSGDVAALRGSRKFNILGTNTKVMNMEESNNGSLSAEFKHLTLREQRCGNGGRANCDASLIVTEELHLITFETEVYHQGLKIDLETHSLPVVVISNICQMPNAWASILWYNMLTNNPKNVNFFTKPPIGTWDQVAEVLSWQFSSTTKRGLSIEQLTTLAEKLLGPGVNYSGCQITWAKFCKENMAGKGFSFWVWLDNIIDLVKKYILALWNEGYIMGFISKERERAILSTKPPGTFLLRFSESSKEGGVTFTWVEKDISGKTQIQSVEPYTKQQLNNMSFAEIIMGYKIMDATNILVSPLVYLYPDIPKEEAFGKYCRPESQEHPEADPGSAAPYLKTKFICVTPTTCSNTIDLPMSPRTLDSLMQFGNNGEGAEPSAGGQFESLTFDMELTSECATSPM
Human liver HepG2 cells are transiently transfected with multiple reporter transcription units (MRTUs) in 6-well plates using FuGene 6 reagent (Roche; 3 ml FuGene/1 mg DNA). The MRTU constructs are regulated by a cis-regulating element (promoter). […] A major difference between the CIS and TRANS system is that in CIS activities of endogenous TFs are measured, whereas the TRANS assay evaluates changes in activities of exogenous, chimeric NR-Gal4 proteins. […] At the end of 24 hour incubation, total RNA was isolated using TriZol reagent (Invitrogen). The isolated RNA is then reverse-transcribed using oligo(dT) primer and Mo-MLV reverse transcriptase (Invitrogen) with DNAse I (Ambion) treatment for 30 min. The one-tenth of the produced cDNA was amplified by PCR using Taq DNA polymerase (Invitrogen) and two reporter sequence-specific primers. The PCR products were fluorescently labeled by primer extension with 6-arboxyfluorescein (6-FAM) 5'-labeled reporter sequence-specific primer (2 min at 95 C, 20 s at 68 C and 10 min at 72 C) and these products were digested with 5U of HpaI (New England Biolabs) for 2h at 37 C. The fragments were purified using Qiaquick PCR columns (Qiagen), analyzed on an ABI 3130xL genetic analyzer (Applied Biosystems) with peak positions identified by using a set of X-rhodamine (ROX)-labeled MapMarker1000 molecular weight standards (BioVentures). The raw capillary electrophoresis data was processed using Attagraph software (Attagene).
Take `Cc1cc(-n2nc3ccc(Cl)cc3n2)c(O)c(C(C)(C)C)c1`: the result was inactive.
Still for that read-out and setting: under `Cc1cccnc1` stands “inactive”; under `CC(C)(C)NC(=O)[C@@H]1CN(Cc2cccnc2)CCN1C[C@@H](O)C[C@@H](Cc1ccccc1)C(=O)N[C@H]1c2ccccc2C[C@H]1O`, “inactive”; under `CC1(C)S[C@@H]2[C@H](NC(=O)[C@H](N)c3ccccc3)C(=O)N2[C@H]1C(=O)O`, “inactive”.
Same read-out and setting: next, `CO[Si](CCCNCCN)(OC)OC`: “inactive”; `COC(OC)C(C)c1ccccc1` (stereo not given): “inactive”; `OCCOCCOCCOCCOCCO`: “inactive”.
On the same count and under the same terms, under `COC(=O)CCSCCC(=O)OC` stands “inactive”; under `CCCCCCCCCCC1CO1` (stereo not given), “inactive”; under `OCCc1ccccn1`, “inactive”.
For the compound `O=C(CC(C(=O)OC1CCCCC1)S(=O)(=O)O)OC1CCCCC1` (stereo not given), the compound was classed as inactive.
On the same count and under the same terms, next, `CN(C)CCC(c1ccc(Cl)cc1)c1ccccn1` (stereo not given): “inactive”; `COC(=O)c1ccccc1`: “inactive”.
Turning to `CCO[Si](CCCN)(OCC)OCC`, the call was inactive.
As for `OCCN(CCO)c1cccc(Cl)c1`, the call was inactive.
As to `CC(C)CC(=O)CC(C)C`, the result was inactive.
Still for that read-out and setting: under `Sc1nc2ccccc2s1` stands “inactive”; under `CC(=O)CCc1ccccc1`, “inactive”; under `CC(=O)OC(C)(C)Cc1ccccc1`, “inactive”.
`CC(C)CC(=O)O`: the outcome was inactive.
Still for that read-out and setting: next, `NCc1ccccc1`: “inactive”.
The same measure, in the same setting: next, `O=C(O)c1ccccc1C(=O)O`: “inactive”; `Cc1cc2nc3c(=O)[nH]c(=O)nc-3n(C[C@H](O)[C@H](O)[C@H](O)CO)c2cc1C`: “inactive”.
The same measure, in the same setting: under `O=C1CCCCCCCCCCCCCC1` stands “inactive”; under `C=CCOCC(CC)(CO)COCC=C`, “inactive”; under `Cc1cc(C)c(S(=O)(=O)O)cc1N=Nc1cc(S(=O)(=O)O)c2ccccc2c1O`, “inactive”.
As to `O=[N+]([O-])c1ccccc1C(F)(F)F`, the compound was called inactive.
Same read-out and setting: under `CCCCCCC(O)CCCCCCCCCCC(=O)OC` (stereo not given) stands “inactive”; under `C=C(C)C(=O)OCCCCCC`, “inactive”.
On the same count and under the same terms, under `CCCCCC1CCCC(=O)O1` (stereo not given) stands “inactive”; under `CNC[C@H](O)[C@@H](O)[C@H](O)[C@H](O)CO`, “inactive”.
Same read-out and setting: under `CCc1cc(C(N)=S)ccn1` stands “inactive”; under `CC(C)=CCOC(=O)c1ccccc1`, “inactive”; under `CC/C=C/CCO`, “inactive”.
Regarding `CC(=O)Nc1c(I)c(NC(C)=O)c(I)c(C(=O)O)c1I`, the call was inactive.
Take `O=C(c1ccccc1)c1ccccc1O`: the AC50 was 154 µM (active).
`c1cc(N(CC2CO2)CC2CO2)ccc1Cc1ccc(N(CC2CO2)CC2CO2)cc1` (stereo not given): the call was inactive.
With `O=C(O)c1cc(Cl)cc(Cl)c1O`, the call was inactive.
Still for that read-out and setting: next, `CC[N+](CC)(CC(=O)Nc1c(C)cccc1C)Cc1ccccc1` (tested in a mixture with another compound): “inactive”; `C=C(C)C(=O)OCC1CCCO1` (stereo not given): “inactive”.

What is called AC50 is the concentration at which the activity in the assay is half-maximal.

Source of the values: PubChem BioAssay (EPA / NIEHS).
